Bioassay records (PubChem)
Most compounds without a hit are left out; they make up all but 12% or so of the library.
Sfp inh: qHTS Assay for Inhibitors of Bacillus subtilis Sfp phosphopantetheinyl transferase (PPTase) | 4'-phosphopantetheinyl transferase ffp (Bacillus subtilis), Q9F4F7 | Biochemical Sfp PPTase activity, qHTS | Potency, µM, inactives show largest response in the series, negative = inhibition, hits mostly inhibitors | 3.5% of 310,000 active | AID 1490, 2009;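 note: the enzyme is Sfp with the accession as filed and its product quenches rhodamine fluorescence; 0% = enzyme reaction without inhibitor and -100% = no enzyme wells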
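Step 1, compound plus 15 nM Sfp-PPTase, 15 min, room temperature. Step 2, add rhodamine-CoA (5 uM) and BHQ-2-YbbR (12.5 uM). Step 3, read 525/598 nm fluorescence at 0 and 30 min.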
G9a inh: qHTS Assay for Inhibitors of Histone Lysine Methyltransferase G9a; Histone-lysine N-methyltransferase EHMT2 (Homo sapiens), Q96KQ7; G9a H3K9 monomethylation, AlphaScreen, 2 h; Potency, µM (doses to about 102 µM), for the others: top-dose activity, negative = inhibition, usual class: inhibitors; 8.8% of 350,000 active; AID 504332, 2011; note: % is set by controls: 0 for no effect and ±100 for the full control effect; nearly all actives have a fitted effect of over 75% in size
Target sequence (Q96KQ7 913-1193 limits assumed): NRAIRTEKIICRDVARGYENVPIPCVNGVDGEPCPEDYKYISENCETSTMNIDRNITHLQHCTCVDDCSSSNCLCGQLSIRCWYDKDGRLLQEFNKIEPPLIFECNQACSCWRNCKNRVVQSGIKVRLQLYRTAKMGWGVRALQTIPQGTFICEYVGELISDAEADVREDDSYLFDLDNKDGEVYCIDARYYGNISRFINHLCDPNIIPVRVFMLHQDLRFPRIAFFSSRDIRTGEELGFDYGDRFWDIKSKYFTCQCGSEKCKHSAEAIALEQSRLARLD
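AlphaScreen detection with an anti-monomethyl H3K9 antibody quantified product after a 2 h room-temperature reaction containing 500 nM biotinylated H3K9 peptide, 20 µM SAM and 20 nM enzyme, which had been preincubated 15 min with compound.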
JMJD2A Tudor inh: qHTS Assay for Inhibitors of JMJD2A-Tudor Domain; 4.4% of 390,000 active; AID 504339, 2011; Lysine-specific demethylase 4A (Homo sapiens), O75164; Potency, µM (titrated, usually from 114 µM), inactives show at the highest dose activity change, negative = inhibition, actives largely listed as inhibitors; AlphaScreen JMJD2A-Tudor / H3K4me3 peptide binding; note: % is set by controls: 0 for no effect and ±100 for the full control effect; nearly all actives have a fitted effect of over 50% in size
HP1b chromo inh: HTS for Inhibitors of HP1-beta Chromodomain Interactions with Methylated Histone Tails; AID 540317, 2011; Potency, µM (titrated, usually from 114 µM), inactives show at the highest dose activity change, negative = inhibition, most hits filed as inhibitors; AlphaScreen HP1-beta / biotin-H3K9me3 peptide binding; 0.56% of 390,000 active; Chromobox protein homolog 1 (Homo sapiens), P83916; note: nearly all actives have a fitted effect of over 70% in size
Target sequence (P83916 whole entry, looked up): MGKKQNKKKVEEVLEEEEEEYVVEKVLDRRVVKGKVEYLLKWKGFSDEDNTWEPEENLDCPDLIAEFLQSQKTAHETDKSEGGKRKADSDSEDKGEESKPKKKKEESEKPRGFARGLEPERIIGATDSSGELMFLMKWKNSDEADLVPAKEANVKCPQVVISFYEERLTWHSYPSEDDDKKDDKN
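HP1-beta protein (50 nM final) preincubated 30 min at room temperature with biotinylated H3(1-18)K9me3 peptide (50 nM) in PBS pH 7.4, 0.01% Tween-20, then compound added for 30 min. AlphaScreen streptavidin donor/nickel chelate acceptor beads (10 ug/mL final), 30 min dark, luminescence read.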
BAZ2B block: qHTS Assay for Inhibitors of BAZ2B | 4.4% of 360,000 active | AID 504333, 2011 | AlphaScreen BAZ2B-H3K14Ac peptide displacement | Bromodomain adjacent to zinc finger domain protein 2B (Homo sapiens), Q9UIF8 | Potency, µM (doses to about 114 µM), inactives show at the top dose activity change, negative = inhibition, usual class: inhibitors; note: % is set by controls: 0 for no effect and ±100 for the full control effect; nearly all actives have a fitted effect of over 60% in size
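Complex of BAZ2B and biotin-H3K14Ac (50 nM apiece) forms over 30 min at RT, then faces library compounds up to 110 uM for another 30 min; AlphaScreen beads added, 20 min dark incubation, luminescence read.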
L3MBTL1 inh: qHTS Assay for the Inhibitors of L3MBTL1; Lethal(3)malignant brain tumor-like protein 1 (Homo sapiens), Q9Y468; AlphaScreen L3MBTL1–H3K9me1 peptide binding; Potency, µM (doses to about 57.1 µM), inactives show at the top dose activity, negative = inhibition, hits mostly inhibitors; 0.66% of 230,000 active; AID 485360, 2010; note: % is set by controls: 0 for no effect and ±100 for the full control effect; nearly all actives have a fitted effect of over 60% in size
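Displacement of a biotinylated histone H3(1-15) peptide monomethylated at Lys9 (75 nM) from L3MBTL1 (50 nM) was measured by AlphaScreen after a 30 min room-temperature compound incubation; cefsulodin titration served as intraplate control.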
Active calls of the source: *; [ ] = another dose, or the depositor's remark. Calls come from the whole dose curve; as a rule, active = well fitted curve in the direction sought with a large enough effect; inconclusive = small, poorly fitted or top-dose-only effect, or another doubt; inactive = no such curve, though single readings can be large; an effect the other way counts as inactive or inconclusive. Potency is the fitted concentration of half-maximal effect.

CCOC(=O)C1=C(C)N=c2s/c(=C/c3cccc(OCC(=O)O)c3)c(=O)n2C1c1ccc(F)cc1 (stereo not given) was read as Sfp inh -27%, G9a inh inconclusive and BAZ2B block inconclusive.
`CCc1ccc(/C=N/n2c(C3CCCCC3)n[nH]c2=S)cc1` gave Sfp inh inconclusive, G9a inh 32µM*, JMJD2A Tudor inh inconclusive, HP1b chromo inh -14% and BAZ2B block -38%.
COc1ccc2oc(C(=O)Nc3nc(C)cs3)c(C)c2c1 was read as G9a inh -7%[12.7 µM], JMJD2A Tudor inh -20%, HP1b chromo inh 23%, BAZ2B block 7% and L3MBTL1 inh -4%.
For COC(=O)c1ccc(NS(=O)(=O)c2ccc3[nH]c4c(c3c2)CCCC4)cc1 the results were G9a inh inconclusive, JMJD2A Tudor inh inconclusive, HP1b chromo inh -21% and BAZ2B block 71µM*.
Screening CC(C)(C)OC(=O)NCCCCCNC(=O)c1[nH]cnc1C(=O)Nc1ccon1 returned G9a inh 8%[0.501 µM], JMJD2A Tudor inh -9%, HP1b chromo inh 48%, BAZ2B block 56µM* and L3MBTL1 inh -12%.
`CC(C)CC(C(=O)NC(C)(C)C)N(Cc1ccccc1Cl)C(=O)c1snc(C(N)=O)c1N` (stereo not given) gave Sfp inh 17%, G9a inh 0%, JMJD2A Tudor inh -15%, HP1b chromo inh 44%, BAZ2B block 4% and L3MBTL1 inh 0%.
For CCCc1cc(C(=O)N2CCCC(Nc3ccc(C)c(C)c3)C2)n(C)n1 (stereo not given) the results were Sfp inh 5%, G9a inh 45µM*, JMJD2A Tudor inh -31%, HP1b chromo inh -17% and BAZ2B block -30%.
`CC(C)(C)C(=O)/C(=C/c1ccc(Cl)cc1)n1cncn1` gave Sfp inh 9%, G9a inh -9%, JMJD2A Tudor inh 0%, HP1b chromo inh 35% and BAZ2B block 4%.
For CCCOc1ccc(CNC(=O)C2CCN(C(=O)c3sccc3-n3cccc3)CC2)cc1 the results were G9a inh inconclusive, JMJD2A Tudor inh -35%, HP1b chromo inh -17% and BAZ2B block -36%.
For C=CCNC(=S)NNC(=O)COc1cccc(Cl)c1 the results were Sfp inh 10%, G9a inh 25µM*, JMJD2A Tudor inh -7%, HP1b chromo inh 17%, BAZ2B block -5% and L3MBTL1 inh 0%.
`CCOc1cccc(C(=O)c2ccc(O)c(O)c2O)c1` gave Sfp inh -79% and G9a inh inconclusive.
Screening CCN(CC)c1ccc2c(c1)CCCN2 returned Sfp inh -6%, G9a inh 1.8µM*, BAZ2B block 45µM* and L3MBTL1 inh -9%.
Cc1cc(S(=O)(=O)C(CNC(=O)COc2ccc(Cl)cc2)c2cccs2)ccc1F (stereo not given) was read as G9a inh 32%[59 µM], JMJD2A Tudor inh -16%, HP1b chromo inh 39% and BAZ2B block -5%.
For O=C(Nc1cccnc1)c1cccc(NC(=O)c2ccco2)c1 the results were Sfp inh 27%, G9a inh 40µM*, JMJD2A Tudor inh -1%, HP1b chromo inh 26%, BAZ2B block 5% and L3MBTL1 inh -5%.
CC(/C=N/n1c(-c2ccccc2)n[nH]c1=S)=C\c1ccco1 was read as Sfp inh inconclusive, G9a inh 2.2µM*, JMJD2A Tudor inh 50µM*, HP1b chromo inh -20%, BAZ2B block 50µM* and L3MBTL1 inh -4%.
Screening CCCc1nc2c([nH]1)c(=O)n(C)c(=O)n2C returned Sfp inh 12%, G9a inh inconclusive, JMJD2A Tudor inh -2%, HP1b chromo inh 19%, BAZ2B block -9% and L3MBTL1 inh -4%.
`Cc1cc(C)n(Cc2ccc(C(=O)O)cc2)n1` gave Sfp inh 7%, G9a inh 14%, JMJD2A Tudor inh 1%, HP1b chromo inh 16% and BAZ2B block -4%.
For O=C(CCCN1C(=O)CCC1=O)Nc1ccccc1F the results were Sfp inh 79µM*, G9a inh 56µM*, JMJD2A Tudor inh -18%, HP1b chromo inh 5% and BAZ2B block inconclusive.
Cc1cc(C(=O)COC(=O)c2ccc(Br)o2)c(C)n1Cc1ccco1 was read as Sfp inh 4%, G9a inh inconclusive, BAZ2B block inconclusive and L3MBTL1 inh -23%.
Screening CC(OC(=O)CC1Sc2ccccc2NC1=O)C(=O)N(C)Cc1ccccc1 (stereo not given) returned JMJD2A Tudor inh -12% and HP1b chromo inh 13%.
Screening O=C(Nc1nc(-c2cccs2)cs1)C1=COCCO1 returned Sfp inh -15%, G9a inh 10%, JMJD2A Tudor inh 14µM*, HP1b chromo inh inconclusive, BAZ2B block 1% and L3MBTL1 inh 12%.
